# Rows were chosen to be rich in hits. Some 3% of all compounds tested hit in one or more screens of this group.
# Tau fibril ThT = qHTS for Inhibitors of Tau Fibril Formation, Thioflavin T Binding; Microtubule-associated protein tau (Homo sapiens), P10636; recombinant tau K18 P301L, heparin-induced fibrillization, ThT fluorescence; Potency, µM (highest dose often 57.4 µM), usual class: inhibitors; 270,000 tested, 2.1% active; AID 1460, 2008; note: nearly all actives have a fitted effect of over 55% in size
# Target sequence (P10636 561-689 P618L limits assumed): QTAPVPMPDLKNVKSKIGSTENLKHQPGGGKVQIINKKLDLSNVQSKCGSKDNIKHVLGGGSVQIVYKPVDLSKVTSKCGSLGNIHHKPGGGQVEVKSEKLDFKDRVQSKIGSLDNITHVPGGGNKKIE
#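 ThT emission at 510 nm, taken 1 hr after adding 30 uM dye, quantifies aggregates formed when 20 uM heparin acts on human tau K18 P301L for 6 hr at 37 C.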
# JMJD2E inh = qHTS Assay for Inhibitors of Human Jumonji Domain Containing 2E (JMJD2E); AID 2147, 2009; Lysine-specific demethylase 4E (Homo sapiens), B2RXH2; 230,000 tested, 1.6% active; Potency, µM (doses to about 57.1 µM), most hits filed as inhibitors; JMJD2E catalytic domain, FDH-coupled NADH fluorescence (FDH is formaldehyde dehydrogenase); note: nearly all actives have a fitted effect of over 50% in size
# Target sequence (B2RXH2 1-337 limits assumed): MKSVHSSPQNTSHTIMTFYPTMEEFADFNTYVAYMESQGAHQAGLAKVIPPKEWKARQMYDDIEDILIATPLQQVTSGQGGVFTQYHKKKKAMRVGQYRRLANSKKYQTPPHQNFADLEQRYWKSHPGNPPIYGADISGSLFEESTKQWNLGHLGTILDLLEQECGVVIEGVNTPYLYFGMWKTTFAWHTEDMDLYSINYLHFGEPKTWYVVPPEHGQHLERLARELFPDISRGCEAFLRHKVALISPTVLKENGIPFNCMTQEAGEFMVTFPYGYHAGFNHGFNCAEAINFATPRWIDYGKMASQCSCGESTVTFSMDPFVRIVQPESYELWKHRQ
# FBPA coupling cs = qHTS Assay for Inhibitors of Fructose-1,6-bisphosphate Aldolase from Giardia Lamblia: Coupling assay counterscreen | coupling enzyme system counterscreen, AmpLite Red fluorescence | 290,000 tested, 0.67% active | AID 2472, 2010 | activity change, negative = inhibition, % at 58.2 µM, hits read low; in the data active = activity change below about -30%
#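 Final compound at 57.5 uM, incubated 10 min at RT with coupling enzyme reagent (glyceraldehyde-3-phosphate), then 20 min with substrate and AmpLite Red detection. Fluorescence read at 525/598 nm; tests interference with the coupling assay, not aldolase inhibition.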
# Tau FP inhib = qHTS for Inhibitors of Tau Fibril Formation, Fluorescence Polarization; 280,000 tested, 0.39% active; K18 P301L tau heparin fibrillization, Alexa594 FP, 6 h; Potency, µM (doses to about 57.7 µM), usual class: inhibitors; note: nearly all actives have a fitted effect of over 55% in size
#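 K18 P301L tau (15 uM unlabeled/0.24 uM Alexa 594-labeled, final) + compound + heparin 20 uM final; 100 mM NaOAc pH 7; 6 hr 37 C; ThT 30 uM final added, 1 hr RT; FP ex 555/em 632 nm.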
# Tau fluor counter = Counterscreen qHTS for Inhibitors of Tau Fibril Formation, Fluorescence Polarization. tau K18 P301L (four-repeat tau fragment) Alexa594 fluorescence, heparin fibrillization. Potency, µM (titrated, usually from 57.7 µM). 280,000 tested, 0.93% active. AID 1463, 2008; note: nearly all actives have a fitted effect of over 55% in size
#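 Human K18 P301L tau (15 uM unlabeled plus 0.24 uM Alexa 594-labeled, final) in 100 mM sodium acetate pH 7 was mixed with compound and 20 uM heparin and incubated 6 hr at 37 C.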
# Numbers stand for hits; n = inactive; u = inconclusive; x = no result shown; [ ] = dose if it differs, or a comment. Unless noted, calls come from the whole dose curve; as a rule, active = well fitted curve in the direction sought with a large enough effect; inconclusive = small, poorly fitted or top-dose-only effect, or another doubt; inactive = no such curve, though single readings can be large; an effect the other way counts as inactive or inconclusive.
SMILES,Tau fibril ThT,JMJD2E inh,FBPA coupling cs,Tau FP inhib,Tau fluor counter
Cc1cc(C)c(Cn2c3ccccc3c3cnn(CC(=O)NCc4ccc(Cl)cc4)c(=O)c32)c(C)c1,n,x,x,u,n
O=C1NC(=O)N(CCc2ccc(F)cc2)C(=O)/C1=C/c1ccco1,10µM,n,n,u,u
Oc1cc2c(cc1O)[C@H]1c3ccccc3CN[C@H]1CC2,u,25µM,n,u,u
O=C1NC(=O)c2c1c1c3ccccc3[nH]c1c1[nH]c3ccccc3c21,u,x,n,n,14µM[quencher]
COc1ccc(N2C(=O)NC(=O)/C(=C\c3ccc([N+](=O)[O-])s3)C2=O)cc1,14µM,25µM,n,u,u
O=C1NC(=O)C2(Cc3ccccc3N3CCCC32)C(=O)N1c1ccc(Cl)cc1 (centres undefined),u,25.1µM,n,u,n
COc1cc2c(cc1O)C(Cc1ccc(O)cc1)NCC2 (centres undefined),u,u,n,n,n
COc1ccc2c(c1)CC[C@@H]1[C@@H]2CC[C@]2(C)[C@@H](NCCCCCCN3C(=O)C=CC3=O)CC[C@@H]12,n,x,x,n,n
Nc1ccc2c(c1)Cc1cc([N+](=O)[O-])ccc1-2,3.16µM,n,n,n,u
O=C(N=Nc1c(O)n(C2OC(=O)c3ccccc32)c2ccccc12)c1ccco1 (centres undefined),u,n,n,n,n
COc1cc2c(cc1OC)-c1c(OC)c(OC)cc3c1C(C2)N(C)CC3 (centres undefined),u,u,-42,n,n
Cn1nc(-c2ccc(C(=O)Nc3ccc(OC(F)(F)F)cc3)cc2)c2ccccc2c1=O,n,x,x,u,n
COC(=O)C1=Nc2ccccc2/C1=C\c1c(O)n(-c2ccc(Br)cc2)c(=O)[nH]c1=O,n,n,n,n,n
O=C(O)c1cc(O)c(O)c(O)c1,1.3µM,0.35µM,n,2µM,4µM[quencher]
O=C1NC(=S)N(Cc2ccco2)C(=O)/C1=C\c1cccs1,13µM,14µM,n,u,u
CCN1C(=O)C(=C/C=C/c2ccco2)C(=O)N(CC)C1=S,15.8µM,15.8µM,n,u,n
COc1cc2c(cc1OC)-c1c3c(cc4c1[C@@H](C2)N(C)CC4)OCO3,u,u,n,n,n
O=C(OCC(=O)c1ccc([N+](=O)[O-])cc1)/C(=C\c1ccc(Cl)cc1)NC(=O)c1ccccc1,12.6µM,n,n,n,u
O=C1NC(=O)N(Cc2ccccc2)C(=O)/C1=C/C=C/c1ccco1,10µM,n,n,u,n
COc1cccc(N2C(=O)NC(=O)/C(=C/c3ccc4c(c3)Cc3ccccc3-4)C2=O)c1,u,u,n,n,n
CCc1ccc(NC(=O)c2ccc(F)c(S(=O)(=O)N3CCc4ccccc4C3)c2)cc1,n,x,x,u,n
Cc1ccc(-n2c(O)c(/C=N/NC(=O)c3ccncc3)c(=O)[nH]c2=O)cc1C,u,22µM,n,n,n
Cc1ccc(N2C(=O)/C(=C/c3ccc(CN(CCC#N)S(C)(=O)=O)o3)C(=O)NC2=S)cc1,22µM,u,n,u,n
C/C(=N\Nc1cccc2ccccc12)c1c(O)n(Cc2ccccc2)c(=O)[nH]c1=O,18µM,u,n,u,u
CC(=O)OC1CC(OC(C)=O)[C@]2(C)C(CC(OC(C)=O)[C@]3(C)C2CC[C@@]2(C)C(c4ccoc4)C(=O)C4O[C@]432)C1(C)C (some centres undefined),n,n,n,n,n
SMILES,Tau fibril ThT,JMJD2E inh,FBPA coupling cs,Tau FP inhib,Tau fluor counter
CC(C)C12CN3CC(C(C)C)(CN(C1)C3c1ccccn1)C2=O (centres undefined),n,x,x,n,n
Brc1ccc2[nH]cc(/C=N/N3CCCCC3)c2c1,u,n,n,n,11µM[quencher]
OCC(Br)(Br)Br,x,x,n,x,x
Cc1ccc(N2C(=O)NC(=O)/C(=C\c3ccc([N+](=O)[O-])o3)C2=O)cc1,22µM,n,n,u,n
Cn1c(O)c(/C=C2\N=c3ccccc3=C2CCNC(=S)NC2CC2)c(=O)n(C)c1=O,11µM,u,n,u,n
Nc1cc(Cl)c2nonc2c1[N+](=O)[O-],11.2µM,n,n,n,u
CCCC[C@@H](C)[C@@H](OC(=O)C[C@@H](CC(=O)O)C(=O)O)[C@H](C[C@@H](C)CCCCCC[C@@H](O)C[C@H](O)[C@H](C)N)OC(=O)C[C@@H](CC(=O)O)C(=O)O,x,x,n,x,x
COc1ccc(Cn2c(O)c(C=NCCN3CCOCC3)c(=O)[nH]c2=O)cc1,n,n,n,n,u
COc1ccc(N2C(=O)/C(=C/C=C/c3ccccc3[N+](=O)[O-])C(=O)NC2=S)cc1,28µM,u,n,u,u
COc1cccc(N2C(=O)NC(=O)/C(=C/c3ccc([N+](=O)[O-])s3)C2=O)c1,x,25µM,n,n,n
O=C1NC(=O)C(=Cc2ccc(N3CCOCC3)o2)C(=O)N1,u,18µM,n,n,n
c1ccc(N2CCN(c3ncnc4c3nc3n4CCCCC3)CC2)cc1,u,x,x,n,n
Nc1c(C(=O)NCc2ccco2)c2nc3ccccc3nc2n1Cc1ccc(F)cc1,u,u,-40,u,u
CN1C(=O)/C(=C/c2cccn2-c2ccc3ccccc3c2)C(=O)NC1=S,16µM,n,n,32µM,18µM[quencher]
COc1ccc(CC2NC[C@H](O)[C@H]2OC(C)=O)cc1 (some centres undefined),n,n,n,n,n
CCC1(C)CC(C(N)=S)CCO1 (centres undefined),13µM,u,n,u,n
COc1ccccc1C(=O)Nc1ccc2nc(SCC(=O)N3CCCc4ccccc43)sc2c1,n,x,x,u,n
CC(CCC(=O)O)C1CCC2C3CC[C@H]4CC(O)CC[C@@]4(C)C3CC[C@@]12C (some centres undefined),n,n,n,n,n
S=c1[nH]c2cc(Br)cnc2[nH]1,31.6µM,u,n,u,n
Oc1cc2c(cc1O)[C@H]1c3ccccc3CN[C@@H]1CC2,u,u,n,n,n
c1ccc2oc(N3CCNCC3)nc2c1,n,n,n,n,n
CC/C=C\C/C=C\C/C=C\C/C=C\C/C=C\CCCC(=O)NCCc1ccc(O)c(O)c1,n,n,n,n,u
CCC1(CC)CCNC1=O,x,x,n,x,x
O=C1CC(=O)N(c2cccc(Br)c2)C(=O)N1,x,x,n,x,x
CCC1CN2CCc3cc(OC)c(OC)cc3C2CC1CC1NCCc2cc(OC)c(OC)cc21 (centres undefined),u,u,n,n,n

# Source: PubChem (National Center for Advancing Translational Sciences (NCATS))
